Results published in PubChem BioAssay (NCI).
Compounds without any hit were thinned out: in the full panel of roughly 83,000, 20% have a hit.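 Interpretation: 100, growth as untreated; towards 0, rising growth inhibition; 0, no net growth; 0 to -100, cell death. Compounds scoring below 10 were considered active.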 Values without a mark were called inactive. Calls of active or inactive are those of the source.

Assays:
Experiment in all cases: NCI-60 one-dose screen, 48 h (100 = growth as untreated, 0 = no growth, -100 = all killed)
SK-MEL-2 melanoma = settings: 10 µM unless noted
EKVX NSCLC = settings: 10 µM
SN12C renal = settings: 10 µM unless noted
UO-31 renal = settings: 10 µM unless noted
TK-10 renal = settings: 10 µM unless noted
ACHN renal = settings: 10 µM unless noted
CAKI-1 renal = settings: 10 µM unless noted
A498 renal = settings: 10 µM unless noted
CCRF-CEM leukemia = settings: 10 µM
MOLT-4 leukemia = settings: 10 µM unless noted
RPMI-8226 leukemia = settings: 10 µM unless noted
OVCAR-8 ovarian = settings: 10 µM unless noted
OVCAR-5 ovarian = settings: 10 µM unless noted
OVCAR-4 ovarian = settings: 10 µM unless noted
SK-OV-3 ovarian = settings: 10 µM unless noted
IGROV1 ovarian = settings: 10 µM unless noted
OVCAR-3 ovarian = settings: 10 µM unless noted
HS 578T breast = settings: 10 µM unless noted
NCI/ADR-RES ovarian = settings: 10 µM unless noted
SR leukemia = settings: 10 µM unless noted

| Structure (SMILES) | growth (SK-MEL-2 melanoma) | growth (EKVX NSCLC) | growth (SN12C renal) | growth (UO-31 renal) | growth (TK-10 renal) | growth (ACHN renal) | growth (CAKI-1 renal) | growth (A498 renal) | growth (CCRF-CEM leukemia) | growth (MOLT-4 leukemia) | growth (RPMI-8226 leukemia) | growth (OVCAR-8 ovarian) | growth (OVCAR-5 ovarian) | growth (OVCAR-4 ovarian) | growth (SK-OV-3 ovarian) | growth (IGROV1 ovarian) | growth (OVCAR-3 ovarian) | growth (HS 578T breast) | growth (NCI/ADR-RES ovarian) | growth (SR leukemia) |
| --- | --- | --- | --- | --- | --- | --- | --- | --- | --- | --- | --- | --- | --- | --- | --- | --- | --- | --- | --- | --- |
| COc1cc(-c2cc3cnccc3c3nc(N)c4ccncc4c23)cc(OC)c1OC | 70.1% | 55.3% | 40.7% | 11.9% | 22.6% | 34.5% | 43.6% | -16.8% (active) | 36.5% | 32.9% | 8.28% (active) | 41.4% | 68.7% | 73.5% | 57.5% | 15% | 48.8% | 10.1% | 30.7% |  |
| CCc1ccc(C(=Nc2ccc(N(C)C(=O)CN3CCN(C)CC3)cc2)c2c(O)[nH]c3ccc(C(=O)OC)cc23)cc1 | -55.4% (active) | -17.4% (active) | -57.4% (active) | -94.9% (active) | -64.7% (active) | -69.1% (active) | -82.9% (active) | -82.2% (active) | -15.5% (active) | -37.6% (active) | -46.9% (active) | -34.5% (active) | -58.1% (active) | -61.3% (active) | -61.5% (active) | -65.4% (active) | -69.9% (active) | -48.7% (active) | 10.5% |  |
| O=C(Nc1cccc(Cn2c(=O)[nH]c3ccc(Oc4ncccn4)cc3c2=O)c1)c1ccc(Cl)cc1 | 59.5% | 52.3% | 63.5% | 47.7% | 58.5% | 40.3% | 60.9% | 53.4% | 47% | 22.5% | 25.5% | 31.8% | 99% | 31.5% | 66% | 66.9% | 65.1% | 49.2% | 71.2% |  |
| COc1cc2oc(-c3ccc(NC(=O)c4ccccc4)cc3)cc(=O)c2c(OC)c1OC | 92.1% | 90.8% | 83.7% | 88.7% | 91.8% | 83.5% | 96.8% | 90.9% | 82.2% | 92.2% | 73.7% | 77.9% | 86.6% | 64.6% | 101% | 84.2% | 92.9% | 80.7% | 89.4% |  |
| O=C1C(Cl)=C(SC2=NCCN2)C(=O)c2ccccc21 | 66.7% | 94.4% | 74% | 48.3% | 173% | 83.5% | 93.9% | 119% | 61.7% | 68.9% |  | 65.8% | 97.4% | 80.5% | 93.5% | 49.9% | 46.8% | 93.1% | 86.8% |  |
| CCOC(=O)CNS(=O)(=O)CC(=O)c1ccccc1 | 128% | 90.3% | 84.2% | 86.6% | 80.9% | 99.5% | 93% | 117% | 105% | 109% | 96.1% | 108% | 101% | 85.4% | 105% | 94.6% | 126% | 124% | 102% |  |
| COc1cc2c(cc1OC)C(Cc1cc(OC)c(OC)cc1[N+](=O)[O-])=NCC2 | 92.9% | 92.8% | 77.9% | 66.9% | 73.4% | 85.2% | 87.9% | 56.4% | 88.3% | 92.4% | 78.1% | 98% | 73.6% | 91.6% | 89.8% | 98.1% | 95.4% | 87.8% | 81.8% |  |
| Cc1ncc(C(=O)Nc2ccc(CN3CCN(C)CC3)c(C(F)(F)F)c2)cc1C#Cc1c(N)ncc2ccc(F)cc12 | 0.14% (active) | -7.75% (active) | 19.1% | 6.12% (active) | -89.2% (active) | -15.8% (active) | 20.8% | -65.1% (active) | -47.6% (active) | -57.9% (active) | -43.6% (active) | -74.8% (active) | -45.3% (active) | -58.6% (active) | 41.4% | -76% (active) | -23.4% (active) | -1.46% (active) | -29.7% (active) |  |
| Cc1ccc(S(=O)(=O)Nc2cccc(Cn3c(=O)[nH]c4ccc(Oc5ncccn5)cc4c3=O)c2)cc1 | 55% | 86.6% | 86.5% | 74.2% | 105% | 87.7% | 92.9% | 77.8% | 65.9% | 64.5% | 61.2% | 90.8% | 86.7% | 90.5% | 81.2% | 57.8% | 38.9% | 89.3% | 93.3% |  |
| O=C(O)/C(Br)=C/c1c[nH]c2ccc(Br)cc12 | 99% | 119% | 108% | 88.8% | 117% | 104% | 97.6% | 132% | -46.1% (active) | 31.8% | 114% | 106% | 90.6% | 59.7% | 171% | 98.2% | 105% | 105% | 102% |  |
| CCOc1ccc(/C=N/NC(=O)c2cccc3ccccc23)cc1OCC | 106% | 99.1% | 96.1% | 81.6% | 111% | 102% | 99.3% | 78.1% | 84.1% | 88.3% | 83.8% | 105% | 104% | 91.9% | 99.2% | 108% | 96.4% | 98.6% | 97.9% |  |
| Cc1ccc(C(=O)Nc2ccc(CN3CCN(C)CC3)c(C(F)(F)F)c2)cc1C#Cc1cnc(N)c2ccc(F)cc12 | -56.2% (active) | -92.2% (active) | -90.8% (active) | -97.3% (active) | -84.5% (active) | -100% (active) | -58% (active) | -69.9% (active) | -58.7% (active) | -67.1% (active) | -59.4% (active) | -70.9% (active) | -90.2% (active) | -60.8% (active) | 1.66% (active) | -82.9% (active) | -83.3% (active) | -30.2% (active) | -52.4% (active) |  |
| COC(=O)C1CC(=O)N(C(=O)Nc2ccc(Cl)cc2Cl)C1 (stereo not drawn) | 108% | 96.5% | 101% | 84.1% | 112% | 99.9% | 95.6% | 115% | 103% | 95% | 98.9% | 99.1% | 101% | 117% | 88.4% | 107% | 111% | 82.9% | 99.6% |  |
| N=C(N)c1ccc(-c2ccc(-c3ccc(Cl)cc3)s2)s1 | -29.6% (active) | -70.7% (active) | -50% (active) | -87.5% (active) | -55.3% (active) | -97% (active) | -11.6% (active) | 50.9% | -70.8% (active) | -59.6% (active) | -38.2% (active) | -37% (active) | -79.4% (active) | -50.8% (active) | -50.9% (active) | -49.5% (active) | -78.8% (active) | -21.7% (active) | -47% (active) |  |
| C=C[C@]1(C)C=C2C(=O)[C@@]3(O)OC[C@@]4(CCCC(C)(C)C43O)C2(O)C(O)C1 (stereo partly drawn) | -0.387% (active) | 91.2% | 93.2% | 33.8% | -68.2% (active) | 3.59% (active) | 10.8% | 99.4% |  | 78% | 15.2% | 58.3% | 120% | 24.4% | 104% | 107% | 16.3% | 90.3% | 60.9% | -14.4% (active) |
| Cc1nnc(-c2cc3c(ccc4ccccc43)oc2=O)c2cn(-c3ccc(Cl)cc3)nc12 | 95.4% | 84% | 99.5% | 66.2% | 151% | 97.5% |  | 103% | 74.1% | 75.4% | 75% | 96.3% | 108% | 83.8% | 91.7% | 87% | 89.8% | 93.8% | 96.3% | 80.4% |
